About 79,000 compounds went through this panel and 15% of them were active in at least one assay; those are over-represented in the sample as a whole. Values without a mark were called inactive. Activity calls are given as the source filed them. Cut-off read from the data, not from the text of the source: active = growth inhibition above about 70%; inactive = the rest.

These results are taken from PubChem BioAssay (NCI).

The first experiment in a line: NCI Yeast Anticancer Drug Screen. Data for the sgs1 mgt1 strain (AID 161).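 Note: 0% = growth of cultures given vehicle only.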 The conditions noted are these: S. cerevisiae sgs1 mgt1 strain, at 50.0 µM (retest, dose inferred, filed as 5.0), hits give high values. In short, it runs like this:
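Inhibition of yeast growth, normalised to vehicle-treated controls, is reported for a strain bearing genetic alterations in DNA damage repair.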
Consider `C[N+](C)(CCO)Cc1ccccc1`, for which the growth inhibition was -37%.
Take `CCOC(=O)C(C)(C)Oc1ccc2c(=O)cc(-c3ccccc3)oc2c1`: the growth inhibition is 95% (active).
On the same count and under the same terms, in the case of `CS(=O)c1cc(=O)c2ccccc2s1` (configuration not stated) it was 67%; in that of `COC(=O)c1c[nH]c2ccc(Br)cc12`, 19%.
Regarding `CCCCN1C(=O)C(=O)N(c2ccccc2)C1=O`, the growth inhibition is 1%.
Turning to `Cc1cc(N)c2cc(OCCOc3ccc4nc(C)cc(N)c4c3)ccc2n1`, the growth inhibition is 93% (active).
Regarding `Cc1c2c(c(C)c3c4c(oc13)CCCC4)C=NCC2`, the growth inhibition was 36%.
Same read-out and setting: for `CCCC(c1ccc(O)cc1)c1ccc(O)cc1` the value was 95% (active).
For the compound `CC(C)=NNc1ncnc2nc[nH]c12`, the growth inhibition was -13%.
Still for that read-out and setting: for `Clc1ccc(C2=Nc3ccccc3SC(c3ccc(Cl)c(Cl)c3)C2)c(Cl)c1` (configuration not stated) the value was 1%; for `N#Cc1c(Cl)nsc1-c1ccc([N+](=O)[O-])cc1`, 33%; for `C=CCSc1nc2ccccc2c(=O)n1Cc1ccco1`, 59%.
Consider `COC(=O)CSc1nc2[nH]c(SC)c(C(N)=O)c2c(=O)n1-c1ccccc1`, for which the growth inhibition was -7%.
For the compound `Cc1cc2oc3c(ccc(=O)n3C)c(=O)c2c(C)c1Cl`, the growth inhibition is 21%.
As to `CC(=O)SC1C(=O)N(C)C(SC(C)=O)C(=O)N1C` (configuration not stated), the growth inhibition is 55%.
With `CCCCCCCCCCCCCCCCOCC(Cl)COP(=O)(O)OP(=O)(O)OCC1OC(n2cc(C)c(=O)[nH]c2=O)CC1O` (configuration not stated), the growth inhibition was 99% (active).
Consider `CCCCCCCCCCNC(=O)CBr`, for which the growth inhibition is 99% (active).
As for `O=Cc1c(Cn2ccnc2)c2cc([N+](=O)[O-])ccc2n1Cc1ccccc1`, the growth inhibition is 48%.
As for `C=C(C)C1CC2=C(O1)C(=O)c1ccccc1C2=O` (configuration not stated), the growth inhibition is 99% (active).
For the compound `CC(C)C1=CC2=CCC3C(C)(C(=O)O)CCCC3(C)C2CC1` (configuration not stated) (tested in a mixture with another compound), the growth inhibition was 88% (active).
As for `ClCC1CSC2(CCCCC2)O1` (configuration not stated), the growth inhibition was -8%.
Regarding `Oc1cccc2ccc(SSc3ccc4cccc(O)c4n3)nc12`, the growth inhibition is 95% (active).

The same experiment, now with this note: S. cerevisiae sgs1 mgt1 strain, at 50.0 µM, hits give high values.
As to `CCC(c1ccc(OC)cc1)C(O)(CC)c1ccc(OC)cc1` (configuration not stated), the growth inhibition was 98.4% (active).
Regarding `Cc1c(Cl)c(S(N)(=O)=O)cc2c1NC=NS2(=O)=O`, the growth inhibition was -26.1%.
`CCCCCCCCNc1ncnc2c1cnn2C`: the growth inhibition is 54.8%.
For the compound `Cc1cc(N)c(C)c2c1[nH]c1ccc(Br)cc12`, the growth inhibition is 77.2% (active).
For the compound `C(=C\c1cnnc2ccccc12)/c1ccco1`, the growth inhibition is 29.4%.
On to `Cc1cc(N(CCCCl)CCCCl)ccc1C=Nc1cccc(Cl)c1`, for which the growth inhibition was 80.7% (active).
Regarding `CCC[CH2][Sn]([CH2]CCC)([O]C(=O)c1cc(F)ccc1F)[O]C(=O)c1cc(F)ccc1F`, the growth inhibition was 73.1% (active).
Same read-out and setting: in the case of `O=[N+]([O-])c1ccc(N2N=NC(CN3CCOCC3)C2N2CCOCC2)cc1` (configuration not stated) it was 47.5%.
Same read-out and setting: in the case of `O=CC(I)=C(c1ccccc1)c1ccccc1` it was 86.4% (active); in that of `CCC/C(=N\O)S(=O)(=O)c1ccc(NN=O)nc1`, -36.1%; in that of `COc1cc(Cc2n[nH]c(=S)n2-c2ccccc2)c(S(N)(=O)=O)cc1OC`, -2.75%.
`CC(=O)Nc1ccc(C(C)(C)c2ccc(C)cc2)cc1`: the growth inhibition is 24.1%.
`CC(C)=NOc1ccc([N+](=O)[O-])cc1[N+](=O)[O-]`: the growth inhibition was 54.1%.
Turning to `CC(=O)Nc1ccc2c(c1)C(S)c1ccccc1-2` (configuration not stated), the growth inhibition was 46.6%.
For the compound `CCN1CC(=O)N(C)C1=S`, the growth inhibition was 89% (active).
For the compound `[O-][n+]1c(-c2ccccc2)c(Cl)c(-c2ccccc2)n1O`, the growth inhibition is 97.6% (active).
For `CCCCCCCCCCCCCCCCN(C)c1ccc(S(=O)(=O)O)cc1[N+](=O)[O-]`, the growth inhibition was 90.5% (active).
For the compound `Cc1ccc2c(c1)-c1c(c3c(c4c1-c1cc(C)ccc1CC4)C(=O)OC3=O)CC2`, the growth inhibition was 12.2%.
Regarding `C[N+](C)(CCO)Cc1ccccc1`, the growth inhibition was 11.2%.
For `CCOC(=O)C(C)(C)Oc1ccc2c(=O)cc(-c3ccccc3)oc2c1`, the growth inhibition is 93.4% (active).
In the case of `CS(=O)c1cc(=O)c2ccccc2s1` (configuration not stated), the growth inhibition is 99.3% (active).
As to `COC(=O)c1c[nH]c2ccc(Br)cc12`, the growth inhibition was 31.8%.
Same read-out and setting: for `CCCCN1C(=O)C(=O)N(c2ccccc2)C1=O` the value was 8.65%; for `Cc1cc(N)c2cc(OCCOc3ccc4nc(C)cc(N)c4c3)ccc2n1`, 92.5% (active); for `Cc1c2c(c(C)c3c4c(oc13)CCCC4)C=NCC2`, 25%.
In the case of `CCCC(c1ccc(O)cc1)c1ccc(O)cc1`, the growth inhibition is 99.4% (active).
Take `CC(C)=NNc1ncnc2nc[nH]c12`: the growth inhibition was -28.8%.
Take `Clc1ccc(C2=Nc3ccccc3SC(c3ccc(Cl)c(Cl)c3)C2)c(Cl)c1` (configuration not stated): the growth inhibition is 63.3%.
Turning to `N#Cc1c(Cl)nsc1-c1ccc([N+](=O)[O-])cc1`, the growth inhibition is 91.1% (active).
As to `C=CCSc1nc2ccccc2c(=O)n1Cc1ccco1`, the growth inhibition is 22.4%.
On to `COC(=O)CSc1nc2[nH]c(SC)c(C(N)=O)c2c(=O)n1-c1ccccc1`, for which the growth inhibition was 7.25%.
Regarding `Cc1cc2oc3c(ccc(=O)n3C)c(=O)c2c(C)c1Cl`, the growth inhibition was 54.8%.
As for `CC(=O)SC1C(=O)N(C)C(SC(C)=O)C(=O)N1C` (configuration not stated), the growth inhibition is 96.6% (active).
In the case of `CCCCCCCCCCCCCCCCOCC(Cl)COP(=O)(O)OP(=O)(O)OCC1OC(n2cc(C)c(=O)[nH]c2=O)CC1O` (configuration not stated), the growth inhibition was 93% (active).
For the compound `CCCCCCCCCCNC(=O)CBr`, the growth inhibition is -1.3%.
Same read-out and setting: in the case of `O=Cc1c(Cn2ccnc2)c2cc([N+](=O)[O-])ccc2n1Cc1ccccc1` it was 57.2%; in that of `C=C(C)C1CC2=C(O1)C(=O)c1ccccc1C2=O` (configuration not stated), 73% (active).
Turning to `CC(C)C1=CC2=CCC3C(C)(C(=O)O)CCCC3(C)C2CC1` (configuration not stated) (tested in a mixture with another compound), the growth inhibition was 75.5% (active).
Take `ClCC1CSC2(CCCCC2)O1` (configuration not stated): the growth inhibition is 27.1%.
Regarding `Oc1cccc2ccc(SSc3ccc4cccc(O)c4n3)nc12`, the growth inhibition is 93% (active).
